# Assay results taken from the supplement of paper PMC8728848.
# This excerpt belongs to a sample that is enriched for the strongest signals.
# B1: OGAA (protein)
# chain: MVQKESQATLEERESELSSNPAASAGASLEPPAAPAPGEDNPAGAGGAAVAGAAGGARRFLCGVVEGFYGRPWVMEQRKELFRRLQKWELNTYLYAPKDDYKHRMFWREMYSVEEAEQLMTLISAAREYEIEFIYAISPGLDITFSNPKEVSTLKRKLDQVSQFGCRSFALLFADIDHNMCAADKEVFSSFAHAQVSITNEIYQYLGEPETFLFCPTEYCGTFCYPNVSQSPYLRTVGEKLLPGIEVLWTGPKVVSKEIPVESIEEVSKIIKRAPVIWDNIHANDYDQKRLFLGPYKGRSTELIPRLKGVLTNPNCEFEANYVAIHTLATWYKSNMNGVRKDVVMTDSEDSTVSIQIKLENEGSDEDIETDVLYSPQMALKLALTEWLQEFGVPHQY
# Experiments:
# Assay in all cases: glycan array binding signal (z-score within array); higher = stronger binding
# Settings in all cases: glycan notation: IUPAC condensed, linker removed
# Gal3S(b1-4)Glc6S = target: Gal3S(b1-4)Glc6S
# Summary of the method: (§1)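 Negative Z-scores can be read as non-binding. The Z-score is calculated within each array and then averaged across arrays of one protein sequence at different concentrations or buffers and across linkers. Arrays, 3228 in all, were curated from the Consortium for Functional Glycomics database and kept only where the protein sequence was available.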
# Gal3S6S(b1-4)GlcNAc6S = target: Gal3S6S(b1-4)GlcNAc6S
# Summary of the method: as §1
# GalNAc(b1-4)Gal(b1-4)Glc = target: GalNAc(b1-4)Gal(b1-4)Glc
# Summary of the method: as §1
# [1] = target: GalNAc(b1-4)GlcNAc(b1-2)Man(a1-3)[GalNAc(b1-4)GlcNAc(b1-2)Man(a1-6)]Man(b1-4)GlcNAc(b1-4)GlcNAc
# Summary of the method: as §1
# [2] = target: Glc(a1-6)Glc(a1-6)Glc(a1-6)Glc
# Summary of the method: as §1
# [3] = target: GlcNAc(a1-4)Gal(b1-4)GlcNAc(b1-3)Gal(b1-4)[Fuc(a1-3)]GlcNAc(b1-3)Gal(b1-4)[Fuc(a1-3)]GlcNAc
# Summary of the method: as §1
# [4] = target: GlcNAc(b1-2)Gal(b1-3)GalNAc
# Summary of the method: as §1
# [5] = target: GlcNAc(b1-2)[GlcNAc(b1-4)]Man(a1-3)[GlcNAc(b1-4)][GlcNAc(b1-2)[GlcNAc(b1-6)]Man(a1-6)]Man(b1-4)GlcNAc(b1-4)GlcNAc
# Summary of the method: as §1
# [6] = target: GlcNAc(b1-3)Gal(b1-4)GlcNAc(b1-3)Gal(b1-4)GlcNAc(b1-3)Gal(b1-4)GlcNAc(b1-2)[GlcNAc(b1-3)Gal(b1-4)GlcNAc(b1-3)Gal(b1-4)GlcNAc(b1-3)Gal(b1-4)GlcNAc(b1-6)]Man(a1-6)[GlcNAc(b1-3)Gal(b1-4)GlcNAc(b1-3)Gal(b1-4)GlcNAc(b1-3)Gal(b1-4)GlcNAc(b1-2)Man(a1-3)]Man(b1-4)GlcNAc(b1-4)[Fuc(a1-6)]GlcNAc
# Summary of the method: as §1
# [7] = target: GlcNAc(b1-3)Gal(b1-4)GlcNAc(b1-3)Gal(b1-4)GlcNAc(b1-3)Gal(b1-4)GlcNAc(b1-3)Gal(b1-4)GlcNAc(b1-2)[GlcNAc(b1-3)Gal(b1-4)GlcNAc(b1-3)Gal(b1-4)GlcNAc(b1-3)Gal(b1-4)GlcNAc(b1-3)Gal(b1-4)GlcNAc(b1-6)]Man(a1-6)[GlcNAc(b1-3)Gal(b1-4)GlcNAc(b1-3)Gal(b1-4)GlcNAc(b1-3)Gal(b1-4)GlcNAc(b1-3)Gal(b1-4)GlcNAc(b1-2)Man(a1-3)]Man(b1-4)GlcNAc(b1-4)[Fuc(a1-6)]GlcNAc
# Summary of the method: as §1
# [8] = target: GlcNAc(b1-4)GlcNAc(b1-4)GlcNAc(b1-4)GlcNAc(b1-4)GlcNAc
# Summary of the method: as §1
# [9] = target: GlcNAc(b1-4)GlcNAc(b1-4)GlcNAc(b1-4)GlcNAc(b1-4)GlcNAc(b1-4)GlcNAc
# Summary of the method: as §1
# [10] = target: Neu5Ac(a2-3)Gal(b1-3)GlcNAc(b1-2)[Neu5Ac(a2-3)Gal(b1-3)GlcNAc(b1-4)]Man(a1-6)[Neu5Ac(a2-3)Gal(b1-3)GlcNAc(b1-2)Man(a1-3)]Man(b1-4)GlcNAc(b1-4)GlcNAc
# Summary of the method: as §1
# [11] = target: Neu5Ac(a2-3)Gal(b1-3)GlcNAc(b1-6)GalNAc
# Summary of the method: as §1
# [12] = target: Neu5Ac(a2-3)Gal(b1-4)GlcNAc(b1-2)Man(a1-3)[Neu5Ac(a2-6)Gal(b1-4)GlcNAc(b1-2)Man(a1-6)]Man(b1-4)GlcNAc(b1-4)GlcNAc
# Summary of the method: as §1
# [13] = target: Neu5Ac(a2-3)Gal(b1-4)[Fuc(a1-3)]GlcNAc(b1-6)[Gal(b1-3)]GalNAc
# Summary of the method: as §1
# [14] = target: Neu5Ac(a2-3)Gal6S(b1-4)GlcNAc
# Summary of the method: as §1
# [15] = target: Neu5Ac(a2-6)Gal(b1-4)GlcNAc(b1-2)Man(a1-3)[Neu5Ac(a2-6)Gal(b1-4)GlcNAc(b1-2)Man(a1-6)]Man(b1-4)GlcNAc(b1-4)GlcNAc
# Summary of the method: as §1
# [16] = target: Neu5Ac(a2-6)Gal(b1-4)GlcNAc(b1-2)Man(a1-3)[Neu5Ac(a2-6)Gal(b1-4)GlcNAc(b1-2)Man(a1-6)]Man(b1-4)GlcNAc(b1-4)[Fuc(a1-6)]GlcNAc
# Summary of the method: as §1
# [17] = target: Neu5Ac(a2-6)GalNAc(b1-4)GlcNAc6S
# Summary of the method: as §1
# [18] = target: Neu5Ac(a2-8)Neu5Ac(a2-3)Gal(b1-3)GalNAc(b1-4)[Neu5Ac(a2-3)]Gal(b1-4)Glc
# Summary of the method: as §1
# [19] = target: Neu5Ac(a2-8)Neu5Ac(a2-3)[GalNAc(b1-4)]Gal(b1-4)Glc
# Summary of the method: as §1
# [20] = target: Neu5Ac(a2-8)Neu5Ac(a2-8)Neu5Ac(a2-3)[Gal(b1-3)GalNAc(b1-4)]Gal(b1-4)Glc
# Summary of the method: as §1
# [21] = target: Neu5Ac(a2-8)Neu5Ac(a2-8)Neu5Ac(a2-8)Neu5Ac(a2-3)[GalNAc(b1-4)]Gal(b1-4)Glc
# Summary of the method: as §1
# [22] = target: Neu5Ac(a2-8)Neu5Gc(a2-3)Gal(b1-4)GlcNAc
# Summary of the method: as §1
binder,measurement,setting,value
B1,glycan array binding signal (z-score),Gal3S(b1-4)Glc6S,-0.088
same,glycan array binding signal (z-score),Gal3S6S(b1-4)GlcNAc6S,-0.045
same,glycan array binding signal (z-score),GalNAc(b1-4)Gal(b1-4)Glc,-0.096
same,glycan array binding signal (z-score),[1],-0.075
same,glycan array binding signal (z-score),[2],-0.081
same,glycan array binding signal (z-score),[3],0.075
same,glycan array binding signal (z-score),[4],-0.094
same,glycan array binding signal (z-score),[5],-0.071
same,glycan array binding signal (z-score),[6],-0.048
same,glycan array binding signal (z-score),[7],-0.029
same,glycan array binding signal (z-score),[8],-0.126
same,glycan array binding signal (z-score),[9],-0.102
same,glycan array binding signal (z-score),[10],0.068
same,glycan array binding signal (z-score),[11],-0.047
same,glycan array binding signal (z-score),[12],-0.118
same,glycan array binding signal (z-score),[13],-0.025
same,glycan array binding signal (z-score),[14],-0.047
same,glycan array binding signal (z-score),[15],-0.079
same,glycan array binding signal (z-score),[16],-0.088
same,glycan array binding signal (z-score),[17],-0.012
same,glycan array binding signal (z-score),[18],-0.107
same,glycan array binding signal (z-score),[19],-0.086
same,glycan array binding signal (z-score),[20],-0.094
same,glycan array binding signal (z-score),[21],-0.107
same,glycan array binding signal (z-score),[22],-0.042
